This is a sample that favours compounds with a hit; in the whole collection about 4.1% have one here.
tim23-1 inh: growth inhibitors of tim23-1 mutant yeast, primary screen, luminescence, uHTS | S. cerevisiae tim23-1 growth, BacTiter-Glo luminescence, 24 h | inhibition, % at 20 µM | actives 1.3% (n = 330,000) | AID 463212, 2010;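 active = growth inhibition of the mutant yeast at or above 50%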;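 also: temperature-sensitive mutant grown at 25 °C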
NLRP3 yeast inh: NALP3 inflammasome inhibitors in reconstituted yeast, primary screen, luminescence, uHTS. Yeast reconstituted NLRP3/ASC/caspase-1, beta-gal luminescence, 24 h. inhibition, % at 10 µM. actives 0.39% (n = 330,000);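 active = inhibition of 50% or more; inactive = inhibition below 50%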
NALP1 yeast inh: NALP1 inflammasome inhibitors in reconstituted yeast, colorimetric, S. cerevisiae, triplicate retest. AID 2071, 2009. inhibition, % at 10 µM. S. cerevisiae NALP1/ASC/caspase-1 growth, X-gal OD620, 72 h. actives 0.61% (n = 280,000); in the data active = inhibition mostly above about 24%, no sharp cut-off; inactive = mostly below about 32%
TIM10 inh: growth inhibitors of isogenic TIM10 control yeast, primary screen, counter-screen for tim10-1 yeast inhibitor project, luminescence, uHTS | S. cerevisiae TIM10 strain growth, BacTiter-Glo luminescence, 24 h | inhibition, % at 10 µM | actives 1.4% (n = 330,000) | AID 463195, 2010;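 active = inhibition of 40% or more at the single tested concentration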;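 also: wild-type TIM10 isogenic control strain grown at permissive 25 °C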
tim10-1 inh: growth inhibitors of tim10-1 mutant yeast, primary screen, luminescence, uHTS. AID 463190, 2010. S. cerevisiae tim10-1 ts strain growth, BacTiter-Glo, 24 h. inhibition, % at 20 µM. actives 2.2% (n = 330,000);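 active = inhibition of at least 40%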;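 also: mutant grown at 25 °C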
TIM10 conf: growth inhibitors of wild-type TIM10 yeast, confirmation, counter-screen for tim10-1 synthetic lethality project, single concentration, luminescence, S. cerevisiae | shares compounds with TIM10 inh | S. cerevisiae tim10 strain growth, BacTiter-Glo luminescence, 24 h | inhibition, % at 10 µM | actives 63% (n = 4,600) | AID 463215, 2010;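 active = inhibition of yeast growth at or above a set limit in either of two replicates at 10 µM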; also: this counterscreen used the strain with wild-type TIM10
Of the large screens only hits and unclear results are named; the others gave an inactive call (follow-up assays come after a bar, where shown).

Cc1ccc(CN(c2ccc(C(=O)N3CCCC3)cc2)S(C)(=O)=O)cc1	TIM10 inh 44 | TIM10 conf 47
Cc1ccccc1C(=O)NNc1ccc(-c2csnn2)cc1	none
Nc1ccc2nc(SCC(=O)N3CCN(c4ccccc4)CC3)sc2c1	none (no result: NALP1 yeast inh)
CC(c1ccc(Cl)cc1)n1c(-c2ccc3ccccc3n2)n[nH]c1=S (stereo unspecified)	none
COc1ccc(C(=O)NCC(=O)Nc2ccc(F)cc2)cc1OC	TIM10 inh 50 | TIM10 conf inactive
N#CCCN(CCC#N)C(=O)C1c2ccccc2Oc2ccccc21	none
CCOC(=O)CSc1nnc(-c2ccoc2C)n1-c1ccc(OCC)cc1	TIM10 inh 45 | TIM10 conf inactive
Cc1ccc(OCC(=O)NCCNC(=O)c2ccco2)cc1C	none
CC1CCCCC1NC(=S)NC(=O)c1sc2ccccc2c1Cl (stereo unspecified)	none
CC1CCN(c2nc(/C=C/c3ccccc3)nc3ccccc23)CC1	none
Cc1cccc(Cn2c(=O)c3c(nc4n3CCCN4Cc3ccccc3)n(C)c2=O)c1	TIM10 inh 55 | TIM10 conf inactive
C=CCN(c1nc(C)cc(OC)n1)S(=O)(=O)c1ccccc1	none
COc1ccc2c(c1)CCc1c(C(=O)N3CCOCC3)noc1-2	none
O=[N+]([O-])c1ccc(O)c(/C=N/n2cnnc2)c1	none
CCOC(=O)C1=C(C)NC(=S)N(C(C)=O)C1c1ccc(Cl)cc1 (stereo unspecified)	TIM10 inh 42 | TIM10 conf 42
NC(=O)c1ccc(NC(=O)CN2CCN(c3ccccc3)CC2)cc1	none
COc1ccc(OC)c(NC(=S)NCCC(c2ccccc2)c2ccccc2)c1	TIM10 inh 46 (no result: NALP1 yeast inh) | TIM10 conf inactive
O=C(C1CCC(Cn2c(=S)[nH]c3ccccc3c2=O)CC1)N1CCN(c2ccccc2)CC1 (stereo unspecified)	TIM10 inh 46.2 (no result: NALP1 yeast inh) | TIM10 conf 37.5
CCCc1ccc(Oc2cn[nH]c2-c2ccc(O)c(C)c2O)cc1	TIM10 inh 71 (no result: NALP1 yeast inh) | TIM10 conf 71
CC(=O)c1cccc(NC(=O)c2csc3c2CCCCC3)c1	none
CCOc1ccc(NC(=O)C2CC(=O)N(C(C)C)C2)cc1 (stereo unspecified)	none
Cn1c(/C=C/c2ccccc2)nc2ccccc21	TIM10 inh 54.6 | TIM10 conf 47.9
COc1ccc(Cl)cc1C(=O)NNC(=O)COC(=O)CC(NC(C)=O)c1ccccc1 (stereo unspecified)	none (no result: NALP1 yeast inh)
CC(=O)N(c1ccccc1C)C1CCCC1	none
O=C(Cn1ccc2ccccc2c1=O)N1CCN(c2cccc(Cl)c2)CC1	TIM10 inh 54.5 | TIM10 conf inactive
COc1ccc(-c2[nH]n(-c3ccc([N+](=O)[O-])cc3)c(=O)c2C=NCc2ccncc2)cc1	TIM10 inh 42.9 | TIM10 conf inactive
O=C(N/N=C/c1cccc(OC(=O)c2ccco2)c1)c1ccc(F)cc1	TIM10 inh 41 | TIM10 conf 32
Cc1ccc(-c2csc(N3CCN(c4cc5c(cc4Cl)nc(C(C)N)n5CCCO)CC3)n2)cc1 (stereo unspecified)	none
O=C(c1ccccc1)N1N=C(C(F)(F)F)CC1(O)c1ccc(F)cc1 (stereo unspecified)	TIM10 inh 67 | TIM10 conf inactive
Cc1cccn2c(=O)c3cc(C(=O)NCc4ccc(F)cc4)c(=N)n(CC4CCCO4)c3nc12 (stereo unspecified)	none
C#CCOCCOCCOCCNc1nc(N2CCN(C(=O)Cn3cc(CCCN=C(N)N)nn3)CC2)nc(N2CCN(C(=O)[C@H](C)n3cc(CCCN=C(N)N)nn3)CC2)n1	TIM10 inh 61 | TIM10 conf inactive
COc1ccc(C)cc1NC(=O)CCN1CC(C)OC(C)C1 (stereo unspecified)	none
Cc1c([N+](=O)[O-])cc(C(=O)Oc2ccc(Br)cc2C(=S)N2CCCCC2)cc1[N+](=O)[O-]	TIM10 inh 44.0 | TIM10 conf 32.1
Cc1cc(C)c(C(=O)C(C)OC(=O)Cn2cnc3c2c(=O)n(C)c(=O)n3C)cc1C (stereo unspecified)	TIM10 inh 58.2 (no result: NALP1 yeast inh) | TIM10 conf inactive
Cn1c(=O)c2c(-c3ccccc3)n3c4ccccc4ncc3c2n(C)c1=O	TIM10 inh 42 (no result: NALP1 yeast inh) | TIM10 conf inactive
O=C(NCc1cccnc1)c1ccc(NS(=O)(=O)c2cccc([N+](=O)[O-])c2)cc1	none (no result: NALP1 yeast inh)
COc1cc(C(=O)N[C@H](C(=O)OCC(=O)NC2CCCCCC2)C(C)C)cc(OC)c1OC	none (no result: NALP1 yeast inh)
O=S(=O)(NC1CCN(S(=O)(=O)c2ccc3c(c2)OCCO3)C1)c1c(F)cccc1F (stereo unspecified)	none (no result: NALP1 yeast inh)
Cn1c(=O)n(Cc2ccccc2)c(=O)c2c1nc1n2CCCN1C1CCCCC1	TIM10 inh 41 (no result: NALP1 yeast inh) | TIM10 conf inactive
C=CCNC(=S)N/N=C/c1ccc(-c2ccc(OC)cc2)o1	TIM10 inh 41.6 | TIM10 conf 36.4
c1ccc(OCCN2CCN(C(c3ccccc3)c3ccccc3)CC2)cc1	TIM10 inh 42 | TIM10 conf 47
COC(=O)c1c(NC(=O)COc2ccc(Cl)cc2)sc2c1CC(C)(C)NC2(C)C	TIM10 inh 46.3 | TIM10 conf inactive
COc1nnc(-c2ccc(N3CCOCC3)c(NC(=O)C3CCCCC3)c2)c2ccccc12	TIM10 inh 41.0 | TIM10 conf inactive
NC1=NC(=O)/C(=C/c2c(OS(=O)(=O)c3ccc(Cl)cc3)ccc3ccccc23)S1	none
CCC(C)N(C(=O)COC(=O)CCc1c[nH]c2ccccc12)C1CCS(=O)(=O)C1 (stereo unspecified)	none
Clc1nc(-c2ccccc2)cc(-c2ccc(Br)cc2)n1	TIM10 inh 42 (no result: NALP1 yeast inh) | TIM10 conf 33
O=[N+]([O-])c1ccc(O)c(CSc2nnnn2-c2ccccc2)c1	none
O=C(NC1CC(=O)N(c2cccc(F)c2)C1)C(=O)c1c[nH]c2ccccc12 (stereo unspecified)	TIM10 inh 97 (no result: NALP1 yeast inh) | TIM10 conf inactive
C#CCOc1nc(Nc2cccc([N+](=O)[O-])c2)nc(OCC#C)n1	TIM10 inh 41 | TIM10 conf 42
Cc1ccc(NC(=O)CN(C)C(=O)COc2c(Cl)cc(Cl)c3ccc(C)nc23)cc1	TIM10 inh 40 | TIM10 conf inactive
O=C(/C=C/c1ccccc1)NNc1ccc(Cl)cc1	TIM10 inh 44 | TIM10 conf 48
COc1ccc(NC(=S)NCCc2ccc(Cl)cc2)c(OC)c1	TIM10 inh 41.0 | TIM10 conf inactive
CCCc1cc(C(N)=O)c(NC(C)=O)s1	none
O=C(Nc1cccc(-c2csc(-c3ccccc3)n2)c1)c1cccs1	TIM10 inh 40.5 | TIM10 conf 32.4
Oc1ccc(Br)cc1/C=N/n1c(C2CCCCC2)n[nH]c1=S	TIM10 inh 44.4 | TIM10 conf 56.5
Cc1cccc(/C=C2\CCC(=C3SCCCS3)C2=O)c1	TIM10 inh 44 | TIM10 conf 66
